Here are results for 88 sequences from the supplement of paper PMC3334620.

The full ranking holds about 33,000 sequences; the median of “E-score (-0.5 to 0.5)” is about -0.016, and the highest 2% start at about 0.32. Many of the other results were omitted from the sample, so the highest values are more common in it than they were.

This assay deals with T1, Stp1 (UniProt B3LFK1).
T1 sequence: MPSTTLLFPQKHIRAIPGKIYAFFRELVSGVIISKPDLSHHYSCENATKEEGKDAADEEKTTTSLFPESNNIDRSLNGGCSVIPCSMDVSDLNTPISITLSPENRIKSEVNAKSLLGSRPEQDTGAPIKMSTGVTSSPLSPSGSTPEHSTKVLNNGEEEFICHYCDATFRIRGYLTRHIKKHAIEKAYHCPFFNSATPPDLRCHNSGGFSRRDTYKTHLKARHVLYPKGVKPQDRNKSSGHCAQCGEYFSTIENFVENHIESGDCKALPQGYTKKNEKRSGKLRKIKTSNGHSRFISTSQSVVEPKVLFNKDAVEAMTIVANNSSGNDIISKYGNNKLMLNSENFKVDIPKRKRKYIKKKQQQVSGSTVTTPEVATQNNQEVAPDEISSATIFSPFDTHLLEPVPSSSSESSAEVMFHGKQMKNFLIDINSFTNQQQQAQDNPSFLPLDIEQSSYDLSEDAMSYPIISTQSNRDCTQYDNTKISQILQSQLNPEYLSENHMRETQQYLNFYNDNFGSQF
Description: PBM E-score (8-mer binding enrichment) (E-score (-0.5 to 0.5)); higher = stronger / more preferred TF binding. The note with it: protein concentration: 200 nM; construct: GST-full length. Put shortly:
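Detection of bound protein used fluorescent anti-GST, with scans normalised by masliner. The proteins were GST-tagged yeast transcription factors applied at about 100-200 nM to universal all-10-mer Agilent arrays made double-stranded by primer extension. Each ungapped eight-base word, pooled with its reverse complement, was scored with an E-score from the Universal PBM Analysis Suite.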
Consider ACGGCGGA, for which the “PBM E-score” value stood at 0.314.

As to ACCTAGAT, the “PBM E-score” value was -0.159.

Consider AGGACTGC, for which the “PBM E-score” value was -0.256.

CCCTCAGG: the “PBM E-score” value turned out to be -0.224.

Regarding AACAAATT, the “PBM E-score” value is 0.232.

For the sequence CAAGCCCG, the “PBM E-score” value is -0.0901.

As for GGGCTAGA, the “PBM E-score” value was -0.142.

Take AGGCACGG: the “PBM E-score” value was 0.397.

Take CCGCCTTA: the “PBM E-score” value turned out to be 0.201.

For GGTTTATA, the “PBM E-score” value is 0.0512.

Regarding ACGGGGCT, the “PBM E-score” value came out at -0.161.

On to AGGCCAGA, for which the “PBM E-score” value was determined as -0.103.

CACGGGCA: the “PBM E-score” value was 0.231.

On to GGAATTGA, for which the “PBM E-score” value is 0.0238.

Take AGGCAATA: the “PBM E-score” value is 0.227.

Regarding CTCACGGA, the “PBM E-score” value is 0.0462.

With AAGCCGTC, the “PBM E-score” value was 0.296.

As to CCCCGCAC, the “PBM E-score” value was -0.00823.

Turning to CGGCACCG, the “PBM E-score” value was found to be 0.437.

As for ATGGTGCC, the “PBM E-score” value amounted to 0.372.

In the case of GACTAGCC, the “PBM E-score” value was -0.194.

In the case of ACGGCTTA, the “PBM E-score” value is 0.375.

Consider GTGGCGTA, for which the “PBM E-score” value is 0.0488.

With AAGGCCGC, the “PBM E-score” value was 0.314.

Take TCAATGAA: the “PBM E-score” value was 0.0662.

In the case of CTATATTA, the “PBM E-score” value is 0.177.

For the sequence TCATGGCA, the “PBM E-score” value is -0.00249.

GAGGACAA: the “PBM E-score” value was -0.101.

CATCGCCG: the “PBM E-score” value was 0.375.

As for ACACCGCG, the “PBM E-score” value came out at 0.0308.

Take CCCGTGGA: the “PBM E-score” value was found to be -0.0712.

On to GCTGTTGA, for which the “PBM E-score” value was 0.169.

Regarding GAAACGGA, the “PBM E-score” value is 0.132.

As for CACGATAC, the “PBM E-score” value is -0.0326.

Consider GCGGCAGA, for which the “PBM E-score” value stood at 0.261.

Take GGCAAAAA: the “PBM E-score” value came out at 0.388.

With AAGCAGGC, the “PBM E-score” value was -0.277.

For GAACAGGC, the “PBM E-score” value came to -0.0513.

Take TACACGCA: the “PBM E-score” value was -0.204.

With AATGTCCT, the “PBM E-score” value was -0.246.

Turning to CGGCCGTA, the “PBM E-score” value worked out at 0.37.

Consider GCGATCAA, for which the “PBM E-score” value was found to be -0.0307.

As for AAACGGTT, the “PBM E-score” value was -0.155.

Regarding GACGTGCC, the “PBM E-score” value was 0.238.

For the sequence CTCGGCGA, the “PBM E-score” value stood at 0.123.

Consider GCGGCACA, for which the “PBM E-score” value worked out at 0.463.

As to ACCGTCTA, the “PBM E-score” value is -0.0765.

Turning to ACGTCAAC, the “PBM E-score” value was found to be 0.0286.

Turning to ACACACGA, the “PBM E-score” value turned out to be 0.135.

Take CGGCGACC: the “PBM E-score” value turned out to be 0.203.

As to GACGGCAC, the “PBM E-score” value was 0.453.

CCCGCGCC: the “PBM E-score” value worked out at 0.297.

As to ACCCGCGC, the “PBM E-score” value was 0.232.

Turning to CCGTACGG, the “PBM E-score” value came out at 0.341.

TAGGCGCA: the “PBM E-score” value was 0.155.

Take ATCGTAGG: the “PBM E-score” value is -0.121.

Regarding AGGCGCAG, the “PBM E-score” value is 0.188.

As to GCCATCGA, the “PBM E-score” value was 0.0584.

Take ACCGTAGA: the “PBM E-score” value was 0.0293.

ATTTCGCA: the “PBM E-score” value came out at 0.111.

For AATAAGGC, the “PBM E-score” value turned out to be 0.231.

On to CGCGGCAG, for which the “PBM E-score” value turned out to be 0.378.

CACTGGGG: the “PBM E-score” value stood at -0.231.

For the sequence CTGGGTGA, the “PBM E-score” value amounted to -0.229.

Turning to ATAAGGCA, the “PBM E-score” value amounted to 0.299.

As to CAGCTAAC, the “PBM E-score” value amounted to -0.171.

AGACGTCT: the “PBM E-score” value is -0.219.

Regarding AGGGCGCA, the “PBM E-score” value is 0.205.

Turning to CCAAGGCG, the “PBM E-score” value was 0.341.

On to AGGCGCCG, for which the “PBM E-score” value came out at 0.462.

For the sequence ACGGCTGC, the “PBM E-score” value was 0.289.

AGGTAGCG: the “PBM E-score” value is -0.105.

Take AGACAACG: the “PBM E-score” value came to 0.0214.

As for AGCCGCCA, the “PBM E-score” value came out at -0.122.

Take ATCGCTGA: the “PBM E-score” value was -0.0887.

For ACGCGGCT, the “PBM E-score” value amounted to 0.446.

In the case of CCATGCCG, the “PBM E-score” value worked out at 0.336.

Consider CCGGCATC, for which the “PBM E-score” value was -0.0881.

Turning to GGGGCGTA, the “PBM E-score” value is -0.174.

Take GCTGCGAC: the “PBM E-score” value was -0.089.

As for AAATAAGG, the “PBM E-score” value was 0.0174.

Turning to CCAAGCCC, the “PBM E-score” value is -0.241.

On to CTGGCCCC, for which the “PBM E-score” value was -0.311.

ATCGTTCG: the “PBM E-score” value is 0.0636.

As to CGCGCCTA, the “PBM E-score” value stood at 0.313.

On to ACCCGTAC, for which the “PBM E-score” value turned out to be 0.0646.

Consider CGGCTTCC, for which the “PBM E-score” value came to 0.211.

For GCGGCGAC, the “PBM E-score” value came to 0.434.
